# Values joined by “and” are separate entries in the source; they are usually repeats but may differ in a detail not shown here. Identical values can stand only once. Active and inactive are the calls of the source.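 How the source made its calls, unless noted: active means compound raises insulin release from rat beta cells at 5 mM glucose, no numeric limit stated; inactive means the rest.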
# What was measured:
# [1] = Wnt pathway potentiators raising nuclear beta-catenin – imaging, WNT3A-conditioned medium, mouse C2C12, NPC library, primary screen (AID 1117326; in the data active means nuclear beta-catenin stimulation mostly above about 4.2%, no sharp cut-off; inactive means mostly below about 10%); settings: stronger effect = higher value
# [2] = stimulators of insulin release from INS-1E, primary screen, cell-based, 5 mM glucose, NPC library (AID 1117329); settings: rat INS-1E insulin secretion, at 10 µM, stronger effect = higher value
# [3] = growth inhibition of GSK3B-pretreated HCT116 cells – cell-based, CellTiter-Glo, 0.2 to 20 µM (AID 1117336;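 active means compounds lowering colon cancer cell viability after pretreatment blocking the GSK3B kinase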); settings: HCT116 viability after GSK3B inhibitor, at 20 µM, stronger effect = higher value
# [4] = inhibition of endothelial tube formation, primary screen, imaging, VEGF stimulated, CD31 staining, tube area, NPC library (AID 1117340;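 active means compound that reduces growth-factor-driven endothelial tube area in a mixed cell culture, no cutoff stated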); settings: VEGF-stimulated ADSC/ECFC co-culture, at 10 µM, stronger effect = higher value
# [5] = GLP1 release stimulators, primary, NCI-H716, NPC library (AID 1117341;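 active means compound raises GLP1 secretion from the human gut endocrine cells, with no numeric limit stated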); settings: NCI-H716 cells, at 10 µM, stronger effect = higher value
# [6] = HCT116 colon cancer cell growth inhibition, primary screen, CellTiter-Glo luminescence, NPC library (AID 1117342;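 active means compounds that lower survival of HCT116 colon cancer cells in the luminescence readout, no numeric limit stated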); settings: at 20 µM (top of the series)
# [7] = reduced SW480 viability measured with CellTiter-Glo, NPC library, primary (AID 1117343;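 active means compounds that lower viability of the colon cancer cells in the luminescence readout, with no numeric limit stated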); settings: CellTiter-Glo luminescence; at 20 µM (top of the series) unless noted
# [8] = NPC library primary testing for decreased DLD-1 cell viability via CellTiter-Glo (AID 1117346;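 active means compounds that lower survival of DLD-1 colon cancer cells in the luminescence readout, no cutoff given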); settings: DLD-1 viability, CellTiter-Glo luminescence; at 20 µM (top of the series)
# [9] = growth inhibition, single agent or in combination, cell-based, chromothripsis tumors, cisplatin or BGB combos (AID 1671449; in the data active means inhibition above about 80%;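 further: cells exposed for 96 hours; 0% = vehicle DMSO and 100% = killing by high DMSO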); settings: LFS_MB_P medulloblastoma cells
# [10] = growth inhibition, single agent and combos, cell-based, chromothripsis tumors, cisplatin or BGB combos (AID 1671450; in the data active means inhibition above about 80%;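 further: cells exposed to compound for four days; 0% = vehicle DMSO and 100% = cell killing by high DMSO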); settings: HDN33 neuroblastoma cells, stronger effect = higher value
# [11] = growth inhibition, single agents and combos, ICB984, cell-based, cisplatin or BGB combos, synergistic combos for chromothripsis tumors (AID 1671451; call rule not given here;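 further: cells exposed for 96 hours before readout; 0% = vehicle DMSO and 100% = killing by high DMSO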); settings: ICB984 medulloblastoma cells, drug combinations, stronger effect = higher value
# [12] = growth inhibition, single agents and combos, HTB85, cell-based, BGB or cisplatin IC20 combos, synergistic combos for chromothripsis tumors (AID 1671453; in the data active means inhibition above about 80%;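 further: cells exposed for 96 hours before readout; 0% = vehicle DMSO and 100% = high DMSO killing control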); settings: HTB85 osteosarcoma cells, drug combinations, stronger effect = higher value
# [13] = growth inhibition, MDA-MB-436, cell-based, BGB or cisplatin combos, synergistic combos for chromothripsis tumors (AID 1671458; call rule not given here;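 further: cells exposed for 96 hours; 0% = vehicle DMSO and 100% = killing by high DMSO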); settings: MDA-MB-436 breast carcinoma growth inhibition, drug combinations, stronger effect = higher value
# [14] = viability loss with induced miR-34 in A549 – imaging, A549 dox-inducible miR-34, nuclei and caspase counts, primary screen (AID 1347080;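 active means compounds whose cell count with miR-34 switched on is under 0.7 times the count with it off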); settings: A549 miR-34 inducible, Hoechst nuclei count, 48 h
# [15] = MELAS cybrid and Rieske KO viability enhancers – cell-based, MELAS cybrids, Rieske KO mouse fibroblasts, CellTiter-Glo, primary screen (AID 1508586;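 active means mean z-score across replicates of 1.96 or higher in either the MELAS or the Rieske mutant cell line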;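 further: z relative to plate mean and SD of compound and empty wells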); settings: low glucose
# [16] = molecular target: NAD(+) hydrolase SARM1 (Homo sapiens) (UniProt Q6SZW1); assay: blocking NAD cleavage by SARM1 SAM-TIR – cell lysate, NAD-Glo luminescence (AID 1508614;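 active means compound whose remaining NAD level is above about 45 nM, limit read from the data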); settings: SAM-TIR HEK293T lysate NADase, at 1 µM, stronger effect = higher value
# NAD(+) hydrolase SARM1 (Homo sapiens), sequence (Q6SZW1 whole entry, looked up, the tested form may be a part): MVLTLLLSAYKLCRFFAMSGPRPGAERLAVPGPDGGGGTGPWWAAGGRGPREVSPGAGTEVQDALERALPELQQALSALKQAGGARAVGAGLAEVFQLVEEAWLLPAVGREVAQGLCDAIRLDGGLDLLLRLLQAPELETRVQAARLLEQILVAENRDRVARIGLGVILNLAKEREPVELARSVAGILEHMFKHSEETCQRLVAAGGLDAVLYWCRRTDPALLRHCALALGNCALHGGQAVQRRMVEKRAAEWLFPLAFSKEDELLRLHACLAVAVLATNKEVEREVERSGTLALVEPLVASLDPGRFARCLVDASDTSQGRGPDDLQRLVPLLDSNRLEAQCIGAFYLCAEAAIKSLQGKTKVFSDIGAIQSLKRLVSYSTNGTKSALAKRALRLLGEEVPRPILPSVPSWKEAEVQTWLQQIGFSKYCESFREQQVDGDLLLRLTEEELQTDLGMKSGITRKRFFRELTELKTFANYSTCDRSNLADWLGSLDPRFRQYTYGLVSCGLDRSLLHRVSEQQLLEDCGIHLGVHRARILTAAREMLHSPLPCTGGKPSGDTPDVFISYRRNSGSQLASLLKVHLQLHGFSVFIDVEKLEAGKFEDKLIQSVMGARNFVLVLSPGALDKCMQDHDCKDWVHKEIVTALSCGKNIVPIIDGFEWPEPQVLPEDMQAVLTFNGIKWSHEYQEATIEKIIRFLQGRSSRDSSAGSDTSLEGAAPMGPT
# [17] = molecular target: Mitogen-activated protein kinase 7 (Homo sapiens) (UniProt Q13164); assay: Gal4-ERK5 driven luciferase induction – cell-based, HTS, primary screen (AID 1508626;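 active means luciferase signal above three times the same-plate solvent-only control wells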;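 further: luciferase driven by Gal4-ERK5 fusion binding five Gal4 sites before minimal TATA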); settings: HeLa Gal4-ERK5 transactivation, 18 h, at 5 µM, stronger effect = higher value
# Mitogen-activated protein kinase 7 (Homo sapiens), sequence (Q13164 whole entry, looked up, the tested form may be a part): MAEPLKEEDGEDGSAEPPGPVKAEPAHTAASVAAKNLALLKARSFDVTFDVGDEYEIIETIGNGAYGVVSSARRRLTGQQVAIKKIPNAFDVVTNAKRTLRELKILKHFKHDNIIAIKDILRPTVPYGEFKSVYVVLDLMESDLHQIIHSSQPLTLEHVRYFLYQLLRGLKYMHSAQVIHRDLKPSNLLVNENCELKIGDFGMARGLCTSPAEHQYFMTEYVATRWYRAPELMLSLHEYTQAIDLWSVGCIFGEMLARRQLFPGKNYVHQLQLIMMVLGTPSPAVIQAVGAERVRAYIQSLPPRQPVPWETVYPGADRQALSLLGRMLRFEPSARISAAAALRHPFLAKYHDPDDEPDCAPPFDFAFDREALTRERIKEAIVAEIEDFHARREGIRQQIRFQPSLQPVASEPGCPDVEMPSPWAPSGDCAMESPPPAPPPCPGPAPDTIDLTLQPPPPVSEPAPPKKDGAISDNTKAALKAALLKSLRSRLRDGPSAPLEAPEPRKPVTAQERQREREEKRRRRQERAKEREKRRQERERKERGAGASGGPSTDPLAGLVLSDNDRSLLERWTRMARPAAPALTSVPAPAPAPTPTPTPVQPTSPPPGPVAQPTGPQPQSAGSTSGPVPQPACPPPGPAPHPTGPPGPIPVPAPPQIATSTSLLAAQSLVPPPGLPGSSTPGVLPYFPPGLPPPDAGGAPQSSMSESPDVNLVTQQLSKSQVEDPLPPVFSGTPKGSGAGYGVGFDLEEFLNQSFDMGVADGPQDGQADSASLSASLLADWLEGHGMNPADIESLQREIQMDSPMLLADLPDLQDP
# [18] = stronger effect = lower value, cell number ratio, induced over uninduced
# [19] = measured here: relative caspase fold change +Dox/-Dox
# [20] = measured here: total cells with miR-34 induction, stronger effect = lower value
# [21] = measured here: total cells without miR-34 induction
# [22] = MELAS cybrid survival, CellTiter-Glo 48 h, stronger effect = higher value
# [23] = Rieske KO mouse fibroblast survival, CellTiter-Glo 72 h
smiles,measurement,setting,value
CN1C[C@@H]2C[C@H]1CN2c1cc2c(cc1F)c(=O)c(C(=O)O)cn2C1CC1,nuclear beta-catenin stimulation,[1]; at 10 µM,0.8% (inactive)
same,nuclear beta-catenin stimulation,"[1]; stimulation, at 2 µM",-0.6%
same,insulin secretion stimulation,[2],0.3% (inactive)
same,viability decrease,[3],10.6% (inactive)
same,tube area decrease,[4],-6.5% (inactive)
same,GLP1 secretion stimulation,[5],-0.3% (inactive)
same,inhibition of viability,[6],3.9% (inactive)
same,viability decrease (inhibition),[7],-13% (inactive)
same,viability decrease (inhibition),[8],-40.5% (inactive)
same,inhibition,"[9]; at 0.5 µM, stronger effect = higher value",0.4% (inactive)
same,inhibition,"[9]; measured here: combination with BGB IC20, at 0.005 µM",-2.07%
same,inhibition,"[9]; measured here: combination with BGB IC40, at 0.005 µM",-7.14%
same,inhibition,"[9]; measured here: combination with BGB IC40, at 0.05 µM",-8.41%
same,inhibition,"[9]; measured here: combination with cisplatin, at 0.5 µM, stronger effect = higher value",-11.6%
same,inhibition,"[9]; measured here: combination with cisplatin, at 5 µM, stronger effect = higher value",-5.22%
same,inhibition,"[10]; BGB combo, at 5 µM",-34.1%
same,inhibition,[10]; at 0.5 µM,-30.1% (inactive)
same,inhibition,"[10]; cisplatin combo, at 5 µM",-33.7%
same,inhibition,"[10]; measured here: with BGB IC20 combination, at 0.5 µM",-23.1%
same,inhibition,"[10]; measured here: with cisplatin IC20 combination, at 0.5 µM",-48.5%
same,inhibition,"[10]; single agent, at 5 µM",-33.7%
same,inhibition,"[11]; BGB IC20 combo, at 0.005 µM",-24.2%
same,inhibition,"[11]; BGB IC40 combo, at 0.005 µM",-26.9%
same,inhibition,"[11]; BGB IC40 combo, at 0.05 µM",-20.5%
same,inhibition,[11]; at 0.5 µM,-31.1% (inactive)
same,inhibition,"[11]; cisplatin combo, at 0.05 µM",-23.9%
same,inhibition,"[11]; cisplatin combo, at 0.5 µM",-25.9%
same,inhibition,"[11]; cisplatin combo, at 5 µM",-68.4%
same,inhibition,"[11]; measured here: 5 uM single agent, at 5 µM",-23.8%
same,inhibition,[12]; at 0.5 µM,-40.1% (inactive)
same,inhibition,"[12]; measured here: with BGB IC20, at 0.5 µM",-66.1%
same,inhibition,"[12]; measured here: with BGB IC20, at 5 µM",-64.1%
same,inhibition,"[12]; measured here: with cisplatin IC20, at 0.5 µM",-24.8%
same,inhibition,"[12]; measured here: with cisplatin IC20, at 5 µM",-32.6%
same,inhibition,"[12]; single agent, at 5 µM",-25%
same,inhibition,[13]; at 0.5 µM,-9.69% (inactive)
same,inhibition,"[13]; measured here: BGB combination, at 0.5 µM",1.19%
same,inhibition,"[13]; measured here: BGB combination, at 5 µM",-5.03%
same,inhibition,"[13]; measured here: cisplatin combination, at 0.5 µM",-28.1%
same,inhibition,"[13]; measured here: cisplatin combination, at 5 µM",-7.33%
CCCCN1CCCC1C(=O)Nc1c(C)cc(C)cc1C (centres undefined),nuclear beta-catenin stimulation,[1]; at 10 µM,1% (inactive)
same,nuclear beta-catenin stimulation,"[1]; stimulation, at 2 µM",-0.4%
same,insulin secretion stimulation,[2],0% (inactive)
same,GLP1 secretion stimulation,[5],-3.8% (inactive)
Cc1c(-c2ccc(O)cc2)n(Cc2ccc(OCCN3CCCCCC3)cc2)c2ccc(O)cc12,nuclear beta-catenin stimulation,[1]; at 10 µM,-3.3% (active)
same,nuclear beta-catenin stimulation,"[1]; stimulation, at 2 µM",44.5%
same,insulin secretion stimulation,[2],4.3% (inactive)
same,viability decrease,[3],99.8% (active)
same,inhibition of viability,[6],99.7% (active)
same,viability decrease (inhibition),[7],102% (active)
same,viability decrease (inhibition),[8],101% (active)
same,fold change,[14]; [18],0.919 (inactive)
same,fold change,[14]; [19],0.888
same,cell count,[14]; [20],6380
same,cell count,[14]; [21],6940
same,z-score,[15]; [22],-0.437 (inactive)
same,z-score,[15]; [23],0.502
c1ccc2ccccc2c1,nuclear beta-catenin stimulation,[1]; at 10 µM,0.7% (inactive)
same,nuclear beta-catenin stimulation,"[1]; stimulation, at 2 µM",7.8%
same,insulin secretion stimulation,[2],6.8% (inactive)
same,viability decrease,[3],13.1% (inactive)
same,inhibition of viability,[6],14.8% (inactive)
same,viability decrease (inhibition),[7],-4.5% (inactive)
same,viability decrease (inhibition),[8],4.2% (inactive)
O=C(O)c1cc(N=Nc2ccc(O)c(C(=O)O)c2)ccc1O,nuclear beta-catenin stimulation,[1]; at 10 µM,1.3% (inactive)
same,nuclear beta-catenin stimulation,"[1]; stimulation, at 2 µM",8.5%
same,insulin secretion stimulation,[2],0.9% (inactive)
same,viability decrease,[3],15.9% (inactive)
same,inhibition of viability,[6],20.6% (inactive)
same,viability decrease (inhibition),[7],-10.4% (inactive)
same,viability decrease (inhibition),[8],18.3% (inactive)
same,fold change,[14]; [18],0.936 (inactive) and 1.24 (inactive)
same,fold change,[14]; [19],0.766 and 0.877
same,cell count,[14]; [20],9060 and 9000
same,cell count,[14]; [21],9680 and 7270
same,z-score,[15]; [22],-0.277 (inactive)
same,z-score,[15]; [23],-0.199
same,remaining NAD,[16],10 nM (inactive)
O=C(NC1CCN(CCc2c[nH]c3ccccc23)CC1)c1ccccc1,nuclear beta-catenin stimulation,[1]; at 10 µM,1% (inactive)
same,nuclear beta-catenin stimulation,"[1]; stimulation, at 2 µM",2%
same,insulin secretion stimulation,[2],1.25% (inactive)
same,GLP1 secretion stimulation,[5],-4.5% (inactive)
CC(C)Cn1cnc2c1c(=O)n(C)c(=O)n2C,nuclear beta-catenin stimulation,[1]; at 10 µM,1.9% (inactive)
same,nuclear beta-catenin stimulation,"[1]; stimulation, at 2 µM",-1.3%
same,insulin secretion stimulation,[2],1.65% (inactive)
same,viability decrease,[3],0% (inactive)
same,GLP1 secretion stimulation,[5],3.4% (inactive)
same,inhibition of viability,[6],31.9% (inactive)
same,viability decrease (inhibition),[7],-1.5% (inactive)
same,viability decrease (inhibition),[8],11.3% (inactive)
C[C@]12CCC(=O)C=C1CC[C@H]1[C@@H]3CC[C@](O)(C(=O)CO)[C@@]3(C)C[C@H](O)[C@@]12F,nuclear beta-catenin stimulation,[1]; at 10 µM,-2.1% (inactive)
same,nuclear beta-catenin stimulation,"[1]; stimulation, at 2 µM",-2.1%
same,insulin secretion stimulation,[2],0.3% (inactive)
same,viability decrease,[3],-81.6% (inactive)
same,tube area decrease,[4],10.3% (inactive)
same,GLP1 secretion stimulation,[5],0.3% (inactive)
same,inhibition of viability,[6],-8.17% (inactive)
same,viability decrease (inhibition),[7],-20% (inactive)
same,viability decrease (inhibition),[8],-2% (inactive)
C[S+](CC[C@H](N)C(=O)O)C[C@H]1O[C@@H](n2cnc3c(N)ncnc32)[C@H](O)[C@H]1O (some centres undefined),nuclear beta-catenin stimulation,[1]; at 10 µM,0.8% (inactive)
same,nuclear beta-catenin stimulation,"[1]; stimulation, at 2 µM",1.9%
same,insulin secretion stimulation,[2],1.55% (inactive)
same,GLP1 secretion stimulation,[5],-0.4% (inactive)
C#C[C@]1(OC(C)=O)CC[C@H]2[C@@H]3CCC4=C/C(=N/O)CC[C@@H]4[C@H]3CC[C@@]21CC,nuclear beta-catenin stimulation,[1]; at 10 µM,3.7% (inactive)
same,nuclear beta-catenin stimulation,"[1]; stimulation, at 2 µM",2.1%
same,insulin secretion stimulation,[2],-0.2% (inactive)
same,viability decrease,[3],98.8% (active)
same,tube area decrease,[4],99% (active)
same,GLP1 secretion stimulation,[5],-2.6% (inactive)
same,inhibition of viability,[6],99.1% (active)
same,viability decrease (inhibition),[7],102% (active)
same,viability decrease (inhibition),[8],101% (active)
same,luciferase signal,[17],24 AU (inactive)
CCCCCCCCCCCCCCCCCC[N+](C)(C)CCC[Si](OC)(OC)OC,nuclear beta-catenin stimulation,[1]; at 10 µM,-0.6% (inactive)
same,nuclear beta-catenin stimulation,"[1]; stimulation, at 2 µM",-0.8%
same,insulin secretion stimulation,[2],-0.25% (inactive)
same,viability decrease,[3],14.4% (inactive)
same,GLP1 secretion stimulation,[5],-3.1% (inactive)
same,inhibition of viability,[6],12.9% (inactive)
same,viability decrease (inhibition),[7],-2.9% (inactive)
same,viability decrease (inhibition),[8],1.7% (inactive)
Cc1c(C)n(CCN(C)C)c2ccc(C(=O)OCCN(C)C)cc12,nuclear beta-catenin stimulation,[1]; at 10 µM,1.1% (inactive)
same,nuclear beta-catenin stimulation,"[1]; stimulation, at 2 µM",14.1%
same,insulin secretion stimulation,[2],0.4% (inactive)
same,viability decrease,[3],41.2% (inactive)
same,inhibition of viability,[6],27.7% (inactive)
same,viability decrease (inhibition),[7],71.7% (active)
same,viability decrease (inhibition),[8],0.9% (inactive)
CCCC(=O)O[C@]1(C(=O)CO)CC[C@H]2[C@@H]3CCC4=CC(=O)CC[C@]4(C)[C@H]3[C@@H](O)C[C@@]21C,nuclear beta-catenin stimulation,[1]; at 10 µM,0.1% (inactive)
same,nuclear beta-catenin stimulation,"[1]; stimulation, at 2 µM",1.4%
same,insulin secretion stimulation,[2],1.4% (inactive)
same,viability decrease,[3],-45.5% (inactive)
same,tube area decrease,[4],18.3% (inactive)
same,GLP1 secretion stimulation,[5],3.7% (inactive)
same,inhibition of viability,[6],24.2% (inactive)
same,viability decrease (inhibition),[7],19.8% (inactive)
same,viability decrease (inhibition),[8],1% (inactive)
same,remaining NAD,[16],10 nM (inactive)
same,luciferase signal,[17],148 AU (inactive)

# Source: PubChem BioAssay
